Test results: PubChem BioAssay (NCATS)
Several values for one entry are separate records, joined by “and”; a condition that tells them apart may be missing. Equal entries are not always repeated. Records with an inconclusive call do not appear. Where a structure was tested more than once in an assay, its records may differ in their call. Activity calls are given as the source filed them. Unless noted, calls come from the whole dose curve; as a rule, active = well fitted curve in the direction sought with a large enough effect; inconclusive = small, poorly fitted or top-dose-only effect, or another doubt; inactive = no such curve, though single readings can be large; an effect the other way counts as inactive or inconclusive.

Assays:
[1] = target: Cytochrome P450 3A4 (Homo sapiens) (UniProt P08684); assay: qHTS Assay for Activators of Cytochrome P450 3A4 (AID 885); details: recombinant CYP3A4, Luciferin-PPXE luminescence, 60 min; series mostly up to 57.1 µM; note: nearly all actives have a fitted effect of over 65% in size
Outline: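 Using 20nM recombinant human CYP3A4 in potassium phosphate (200mM), substrate Luciferin-PPXE at 25uM, luminescent luciferin detection followed a 60-min RT NADPH reaction; data scaled to 57 uM ketoconazole.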

[2] = target: Cytochrome P450 1A2 (Homo sapiens) (UniProt P05177); assay: p450-cyp1a2 (AID 410; calls by dose curve; note: potency is the fitted concentration of half-maximal effect); details: recombinant CYP1A2, luciferin-ME demethylation, luminescence; series mostly up to 57 µM
Sequence of Cytochrome P450 1A2 (Homo sapiens) (P05177 whole entry, looked up): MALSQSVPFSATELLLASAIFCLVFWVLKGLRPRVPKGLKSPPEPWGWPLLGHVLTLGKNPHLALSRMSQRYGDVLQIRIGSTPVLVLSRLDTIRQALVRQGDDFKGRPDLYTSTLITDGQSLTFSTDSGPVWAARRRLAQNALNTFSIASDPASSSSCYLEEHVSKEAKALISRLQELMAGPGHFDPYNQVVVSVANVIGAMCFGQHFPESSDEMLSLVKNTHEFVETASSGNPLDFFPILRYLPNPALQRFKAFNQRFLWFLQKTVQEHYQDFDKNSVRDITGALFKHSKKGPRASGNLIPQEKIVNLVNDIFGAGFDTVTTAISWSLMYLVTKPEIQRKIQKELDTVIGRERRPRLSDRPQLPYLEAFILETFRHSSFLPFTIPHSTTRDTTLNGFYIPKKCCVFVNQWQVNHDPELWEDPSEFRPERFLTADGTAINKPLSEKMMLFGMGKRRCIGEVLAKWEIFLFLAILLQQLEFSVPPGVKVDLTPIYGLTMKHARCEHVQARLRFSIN
Outline: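 Luminescent demethylation readout: Luciferin-ME (100uM, equal to Km) turned over by 20nM CYP1A2 for 60 min at room temperature after NADPH regeneration addition, following 10 min compound preincubation. Normalization used 57 uM furafylline as full inhibition.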

[3] = target: Glucocorticoid receptor (Homo sapiens) (UniProt P04150); assay: GR-EFC Redistribution (AID 451; calls by dose curve; note: potency is the fitted concentration of half-maximal effect); details: CHO-K1 GR-EFC translocation, beta-gal luminescence, 2 h
Sequence of Glucocorticoid receptor (Homo sapiens) (P04150 whole entry, looked up, the tested form may be a part): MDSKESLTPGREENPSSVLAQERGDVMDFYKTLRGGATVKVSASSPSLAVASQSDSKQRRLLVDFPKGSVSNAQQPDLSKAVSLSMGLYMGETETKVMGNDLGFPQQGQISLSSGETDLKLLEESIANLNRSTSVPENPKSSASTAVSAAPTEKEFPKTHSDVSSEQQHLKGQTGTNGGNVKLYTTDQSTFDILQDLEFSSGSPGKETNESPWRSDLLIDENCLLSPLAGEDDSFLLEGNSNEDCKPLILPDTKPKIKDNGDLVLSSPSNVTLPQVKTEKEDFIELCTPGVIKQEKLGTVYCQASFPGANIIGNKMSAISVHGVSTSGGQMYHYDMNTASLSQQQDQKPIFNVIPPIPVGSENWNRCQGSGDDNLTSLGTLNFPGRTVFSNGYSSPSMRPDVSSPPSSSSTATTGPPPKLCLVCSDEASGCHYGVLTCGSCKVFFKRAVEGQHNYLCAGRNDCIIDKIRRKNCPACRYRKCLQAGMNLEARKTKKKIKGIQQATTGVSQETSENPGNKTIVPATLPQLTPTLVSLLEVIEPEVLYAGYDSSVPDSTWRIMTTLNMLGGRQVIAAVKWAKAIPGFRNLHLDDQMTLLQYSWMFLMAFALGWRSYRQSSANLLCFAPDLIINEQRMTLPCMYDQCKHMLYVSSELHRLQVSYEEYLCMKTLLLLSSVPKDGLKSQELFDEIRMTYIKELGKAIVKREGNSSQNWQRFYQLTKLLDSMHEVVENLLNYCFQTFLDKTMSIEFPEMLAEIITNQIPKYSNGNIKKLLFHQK
Outline: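 Translocation of GR-ED fusion to nuclear EA restores b-gal, read by luminescence after 1 h room-temperature detection. Engineered CHO-K1 biosensor cells, 1,000/well, exposed 2 h at 37 C to titrations up to 46 uM final.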

[4] = target: 3',5'-cyclic-AMP phosphodiesterase 4B (Homo sapiens) (UniProt Q07343); assay: qHTS Assay for Inhibitors of PDE-IV (AID 607; active = well fitted activation curve with a large enough effect in the main read-out, with a control signal flat, not every such curve was filed as active); details: HEK293 ACTOne CNG channel cells, membrane potential fluorescence; series mostly up to 22.9 µM
Sequence of 3',5'-cyclic-AMP phosphodiesterase 4B (Homo sapiens) (Q07343 whole entry, looked up): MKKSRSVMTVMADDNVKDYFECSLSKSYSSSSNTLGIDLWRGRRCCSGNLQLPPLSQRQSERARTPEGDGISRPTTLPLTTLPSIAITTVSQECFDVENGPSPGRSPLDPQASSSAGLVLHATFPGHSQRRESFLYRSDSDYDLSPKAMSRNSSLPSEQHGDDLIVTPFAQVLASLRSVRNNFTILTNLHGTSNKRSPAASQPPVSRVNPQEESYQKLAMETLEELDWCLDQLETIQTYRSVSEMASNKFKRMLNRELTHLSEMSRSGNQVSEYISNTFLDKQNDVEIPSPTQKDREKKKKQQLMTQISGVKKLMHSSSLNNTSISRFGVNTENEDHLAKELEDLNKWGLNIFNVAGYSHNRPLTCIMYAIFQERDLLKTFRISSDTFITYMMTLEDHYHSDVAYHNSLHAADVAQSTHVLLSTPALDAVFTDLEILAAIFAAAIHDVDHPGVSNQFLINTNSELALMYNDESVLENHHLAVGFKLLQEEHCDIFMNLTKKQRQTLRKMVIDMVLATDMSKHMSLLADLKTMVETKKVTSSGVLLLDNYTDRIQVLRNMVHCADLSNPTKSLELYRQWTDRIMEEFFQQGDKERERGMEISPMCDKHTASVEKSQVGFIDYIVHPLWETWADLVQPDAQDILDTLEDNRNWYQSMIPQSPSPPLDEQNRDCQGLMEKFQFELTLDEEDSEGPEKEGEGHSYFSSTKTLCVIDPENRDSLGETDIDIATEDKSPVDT
Outline: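 Live HEK293 cells with a modified cyclic nucleotide-gated (CNG) channel report intracellular cAMP via membrane-potential dye fluorescence (ex 535/em 590 nm). Endogenous PDE-IV was targeted. Compounds were tested at up to 22.9 uM final; RO 20-1724 100 uM served as control.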

[5] = target: Cytochrome P450 2D6 (Homo sapiens) (UniProt P10635); assay: qHTS Assay for Inhibitors and Substrates of Cytochrome P450 2D6 (AID 891); details: recombinant CYP2D6, luciferin-ME EGE luminescence; series mostly up to 57.1 µM; note: potency is the fitted concentration of half-maximal effect; nearly all actives have a fitted effect of over 60% in size
Outline: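 Luminescent read-out of luciferin formed by 5 nM human CYP2D6 demethylating 30 uM Luciferin-ME EGE (Km level) over 60 min at room temperature after NADPH regeneration addition. Data normalized to full inhibition by 1.43 uM quinidine.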

[6] = qHTS Assay for Identification of Small Molecule Agonists for Thrombopoietin (TPO) Signaling Pathway (AID 917); details: TPO signaling pathway reporter cells, agonist qHTS; series mostly up to 38.5 µM
Outline: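 Stimulation at the TPO EC50 (26 pM final) was used to detect activators. Ba/F3 mouse cells bearing human TPO receptor and a luciferase reporter under the Glycoprotein IIb promoter were exposed to compounds for 24 hrs at 37 C.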

[7] = target: Muscarinic acetylcholine receptor M1 (Rattus norvegicus) (UniProt P08482); assay: qHTS Assay for Antagonists of Acetylcholine Muscarinic M1 Receptor: Kinetic Measurement of Intracellular Calcium Response (AID 943); details: M1-expressing cells, kinetic intracellular calcium fluorescence; series mostly up to 35.3 µM; note: potency is the fitted concentration of half-maximal effect; nearly all actives have a fitted effect of over 75% in size
Sequence of Muscarinic acetylcholine receptor M1 (Rattus norvegicus) (P08482 whole entry, looked up): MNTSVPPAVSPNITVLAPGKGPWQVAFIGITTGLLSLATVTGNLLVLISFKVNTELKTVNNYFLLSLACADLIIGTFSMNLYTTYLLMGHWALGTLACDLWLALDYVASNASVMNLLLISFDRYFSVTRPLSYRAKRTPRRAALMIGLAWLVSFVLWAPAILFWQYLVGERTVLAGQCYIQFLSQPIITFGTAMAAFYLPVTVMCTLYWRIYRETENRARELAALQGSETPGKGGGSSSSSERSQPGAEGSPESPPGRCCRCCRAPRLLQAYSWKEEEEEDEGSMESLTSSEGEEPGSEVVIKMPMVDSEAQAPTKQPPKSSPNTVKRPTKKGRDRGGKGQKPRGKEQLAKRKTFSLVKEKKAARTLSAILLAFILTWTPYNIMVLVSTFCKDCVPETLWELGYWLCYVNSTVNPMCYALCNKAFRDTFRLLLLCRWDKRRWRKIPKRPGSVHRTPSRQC
Outline: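 Antagonism measured as reduction of carbachol-evoked (EC80, 100 nM final) calcium flux in rat M1-CHO cells after 10 min compound exposure. Fluo-4 signal read kinetically; ratio of maximal to basal fluorescence.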

[8] = target: Muscarinic acetylcholine receptor M1 (Rattus norvegicus) (UniProt P08482); assay: qHTS Assay for Antagonists of Acetylcholine Muscarinic M1 Receptor: Measurement of IP-One Response (AID 944); details: CHO-M1 cells, IP-One HTRF, antagonist mode; series mostly up to 46.1 µM; note: potency is the fitted concentration of half-maximal effect; nearly all actives have a fitted effect of over 75% in size
Outline: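 IP1 accumulation measured via TR-FRET between d2-IP1 and Eu-cryptate anti-IP1 antibody after carbachol (200 nM, EC80) stimulation for 30 min; rat M1-transfected CHO cells received compound 10 min before agonist.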

[9] = target: Pyruvate kinase (Leishmania mexicana) (UniProt Q27686); assay: qHTS Validation Assay for Inhibitors of Leishmania Mexicana Pyruvate Kinase (AID 945); details: purified L. mexicana pyruvate kinase, enzyme activity, E451W mutant enzyme; series mostly up to 57.5 µM
Outline: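 LmPYK E451W 0.2 nM; 0.5 mM PEP, 0.1 mM ADP, 7 mM MgCl2, 50 mM KCl, imidazole pH 7.2, 0.01% Tween 20, 0.05% BSA; 1 h RT; PKLight luminescence; DMSO-normalized.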

[10] = target: Pyruvate kinase PKM (Homo sapiens) (UniProt P14618); assay: qHTS Assay for Activators of Human Muscle Pyruvate Kinase (AID 954; active = well fitted curve in the direction sought with a large enough effect, not every such curve was filed as active); details: purified human muscle pyruvate kinase, luciferase-coupled luminescence, 1 h; series mostly up to 57.5 µM
Sequence of Pyruvate kinase PKM (Homo sapiens) (P14618 whole entry, looked up): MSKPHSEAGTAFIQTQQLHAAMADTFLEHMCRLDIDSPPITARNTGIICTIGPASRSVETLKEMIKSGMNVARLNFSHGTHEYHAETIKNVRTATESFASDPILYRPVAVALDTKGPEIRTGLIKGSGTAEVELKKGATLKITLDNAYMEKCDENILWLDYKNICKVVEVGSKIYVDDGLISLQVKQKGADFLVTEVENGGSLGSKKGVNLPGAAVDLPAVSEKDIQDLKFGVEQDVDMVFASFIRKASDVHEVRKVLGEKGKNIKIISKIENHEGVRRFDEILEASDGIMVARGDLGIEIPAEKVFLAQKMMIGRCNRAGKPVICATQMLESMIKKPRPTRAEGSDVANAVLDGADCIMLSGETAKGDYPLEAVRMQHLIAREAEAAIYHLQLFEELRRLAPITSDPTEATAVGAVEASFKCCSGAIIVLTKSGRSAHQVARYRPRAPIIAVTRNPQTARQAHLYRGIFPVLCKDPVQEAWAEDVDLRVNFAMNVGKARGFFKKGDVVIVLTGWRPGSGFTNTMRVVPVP
Outline: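 Screening used highly purified human pyruvate kinase M2 under submaximal activity, with PEP at its Km and ADP below Km. After an hour at room temperature, ATP was read by luciferase luminescence.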

[11] = target: Alpha-galactosidase (Coffea arabica) (UniProt Q42656); assay: Counterscreen for Glucocerebrosidase Inhibitors: qHTS Assay for Coffee Bean alpha-Galactosidase at pH 4.5 (AID 957); details: purified coffee bean alpha-galactosidase, fluorogenic substrate; series mostly up to 76.9 µM
Sequence of Alpha-galactosidase (Coffea arabica) (Q42656 whole entry, looked up): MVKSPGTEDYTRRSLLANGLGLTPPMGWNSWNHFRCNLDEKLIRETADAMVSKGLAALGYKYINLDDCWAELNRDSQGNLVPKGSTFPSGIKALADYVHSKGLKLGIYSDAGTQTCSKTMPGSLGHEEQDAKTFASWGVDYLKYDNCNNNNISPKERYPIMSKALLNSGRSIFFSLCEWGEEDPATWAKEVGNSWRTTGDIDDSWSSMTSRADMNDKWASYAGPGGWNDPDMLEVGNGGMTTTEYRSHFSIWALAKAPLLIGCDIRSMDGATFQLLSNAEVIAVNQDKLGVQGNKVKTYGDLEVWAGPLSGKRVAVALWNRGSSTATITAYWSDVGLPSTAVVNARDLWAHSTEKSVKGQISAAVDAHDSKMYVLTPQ
Outline: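 Fluorogenic qHTS at pH 4.5 (citrate buffer with Tween-20): 2 nM enzyme, 80 uM 4-MU-alpha-galactoside substrate, compound titrated 0.7 nM to 77 uM, 20 min room temperature. Glycine/NaOH stop; 4-MU read Ex 365/Em 440; Hill-equation AC50 against no-enzyme and enzyme controls.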

[12] = target: Alpha-galactosidase A (Homo sapiens) (UniProt P06280); assay: Counterscreen for Glucocerebrosidase Inhibitors: qHTS Assay for Human alpha-Galactosidase at pH 4.5 (AID 992); details: purified enzyme, fluorogenic substrate; series mostly up to 76.9 µM
Sequence of Alpha-galactosidase A (Homo sapiens) (P06280 whole entry, looked up): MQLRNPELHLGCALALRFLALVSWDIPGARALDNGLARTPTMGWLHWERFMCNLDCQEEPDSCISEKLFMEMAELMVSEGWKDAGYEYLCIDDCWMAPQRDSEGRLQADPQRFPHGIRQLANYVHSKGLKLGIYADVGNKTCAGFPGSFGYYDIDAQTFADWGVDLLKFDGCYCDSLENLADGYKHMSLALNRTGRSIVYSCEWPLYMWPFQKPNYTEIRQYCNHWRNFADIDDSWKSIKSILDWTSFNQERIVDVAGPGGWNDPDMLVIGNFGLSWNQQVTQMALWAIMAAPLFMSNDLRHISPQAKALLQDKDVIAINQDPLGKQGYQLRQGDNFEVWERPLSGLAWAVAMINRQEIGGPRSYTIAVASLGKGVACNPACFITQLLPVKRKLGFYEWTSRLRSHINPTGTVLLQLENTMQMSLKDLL
Outline: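 Each compound is preincubated briefly with 2 nM enzyme before substrate addition (80 uM); plates then sit 20 min at ambient temperature, are quenched with 1M NaOH/1M glycine, and read fluorometrically.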

[13] = target: alpha-glucosidase (Oryza sativa, rice) (UniProt Q653V4); assay: Counterscreen for Glucocerebrosidase Inhibitors: qHTS Assay for Rice alpha-Glucosidase at pH 5.0 (AID 997); details: rice alpha-glucosidase enzyme activity; series mostly up to 76.9 µM
Outline: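 Endpoint fluorogenic assay at pH 5.0: compounds (0.7 nM to 77 uM) titrated against 4 nM rice enzyme and 400 uM 4-MU-alpha-glucoside for 20 min at room temperature; NaOH/glycine stop, read ex 365/em 440 nm, Hill-fitted AC50.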

[14] = target: Alpha-galactosidase (Coffea arabica) (UniProt Q42656); assay: Counterscreen for Glucocerebrosidase Inhibitors: qHTS Assay for Coffee Bean alpha-Galactosidase at pH 5.9 (AID 998); details: coffee bean alpha-galactosidase enzyme assay; series mostly up to 76.9 µM
Outline: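 Fluorogenic 4-MU substrate hydrolysis, 80 uM substrate and 2 nM coffee bean alpha-galactosidase, pH 5.9 citrate buffer, 20 min at room temperature, then NaOH/glycine stop. Titration 0.7 nM–77 uM, normalized to no-enzyme and enzyme controls, AC50 via Hill equation.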

[15] = target: Ubiquitin carboxyl-terminal hydrolase 1 (Homo sapiens) (UniProt O94782); assay: Inhibitors of USP1/UAF1: Pilot qHTS (AID 504865); details: purified USP1/UAF1, Ub-rhodamine cleavage fluorescence; series mostly up to 114 µM;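 note: rhodamine fluorescence freed from ubiquitin-rhodamine substrate followed over time; top concentration of the series differs between compounds; nearly all actives have a fitted effect of over 35% in size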
Sequence of Ubiquitin carboxyl-terminal hydrolase 1 (Homo sapiens) (O94782 whole entry, looked up): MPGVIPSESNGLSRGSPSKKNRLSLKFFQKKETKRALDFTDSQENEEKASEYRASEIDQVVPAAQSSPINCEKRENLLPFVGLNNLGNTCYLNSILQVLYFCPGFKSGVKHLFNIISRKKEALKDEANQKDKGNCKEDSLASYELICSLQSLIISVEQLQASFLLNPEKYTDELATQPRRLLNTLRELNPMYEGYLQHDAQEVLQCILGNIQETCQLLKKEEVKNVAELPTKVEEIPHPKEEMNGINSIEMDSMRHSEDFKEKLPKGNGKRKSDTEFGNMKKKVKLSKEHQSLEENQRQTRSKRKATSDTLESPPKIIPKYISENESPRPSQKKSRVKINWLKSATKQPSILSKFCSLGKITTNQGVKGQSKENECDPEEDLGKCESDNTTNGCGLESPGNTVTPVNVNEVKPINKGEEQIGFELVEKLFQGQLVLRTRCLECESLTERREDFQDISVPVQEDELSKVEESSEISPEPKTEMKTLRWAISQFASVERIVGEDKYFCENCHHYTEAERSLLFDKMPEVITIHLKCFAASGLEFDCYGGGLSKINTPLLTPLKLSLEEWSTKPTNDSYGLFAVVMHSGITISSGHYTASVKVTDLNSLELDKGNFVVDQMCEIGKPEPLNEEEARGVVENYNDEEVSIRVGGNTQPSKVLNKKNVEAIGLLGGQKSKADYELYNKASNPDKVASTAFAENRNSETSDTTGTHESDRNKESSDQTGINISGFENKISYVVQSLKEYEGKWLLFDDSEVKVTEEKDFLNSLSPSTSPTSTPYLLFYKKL
Outline: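 USP1/UAF1 complex at 1 nM preincubated 15 min at room temperature with compound, then Ub-Rho substrate added at 150 nM final. Fluorescence (480/540 nm) read kinetically in 50 mM HEPES pH 7.8, 0.5 mM EDTA, 1 mM TCEP, 0.1 mg/ml BSA, 0.01% Tween-20.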

[16] = target: Furin (Homo sapiens) (UniProt P09958); assay: Furin counterscreen qHTS for Zika virus inhibitors (AID 1347149); details: furin enzymatic counterscreen, fluorogenic substrate; series mostly up to 57.5 µM;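 note: purified recombinant full-length human furin enzyme at 5 nM; fluorescence gain from furin cutting a BOC-RVRR-AMC peptide substrate over 15 min; top concentration of the series differs between compounds; nearly all actives have a fitted effect of over 70% in size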
Outline: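 Counterscreen measures cleavage of 2 microM BOC-RVRR-AMC, below its ~15 microM Km, by 5 nM full-length human furin at pH 7.0 after a 15-min compound preincubation. Inhibition derives from the 15-min fluorescence increase at 37C.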

[17] = Vero cells viability qHTS for Zika virus inhibitors (AID 1347167); details: cytotoxicity counter-screen (Zika); series mostly up to 45.9 µM
Outline: (§1)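 Luminescent ATP readout (CellTiter Glo) after 30 min at 37 degrees C gives viability; cells in DMEM + 4% FBS were treated 24 to 48 hours with compound, following overnight attachment.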

[18] = HepG2 cells viability qHTS for Zika virus inhibitors (AID 1347168); details: Zika counter-screen; series mostly up to 45.9 µM
Outline: as §1

[19] = target: Calcium and integrin-binding protein 1 (Homo sapiens) (UniProt Q99828); assay: Confirmatory qHTS for Identification of Calcium Integrin Binding Protein 1 (CIB1) Competitor (AID 1508617); details: CIB1 binding competition assay, biochemical qHTS; note: potency is the fitted concentration of half-maximal effect; nearly all actives have a fitted effect of over 65% in size
Sequence of Calcium and integrin-binding protein 1 (Homo sapiens) (Q99828 whole entry, looked up): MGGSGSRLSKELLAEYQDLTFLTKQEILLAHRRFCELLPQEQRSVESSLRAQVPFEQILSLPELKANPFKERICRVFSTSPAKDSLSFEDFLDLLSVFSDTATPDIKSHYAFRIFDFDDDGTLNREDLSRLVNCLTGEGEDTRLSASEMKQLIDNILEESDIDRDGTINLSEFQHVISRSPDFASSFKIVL
Outline: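 Binding competition between test compounds and fluorescent alphaIIb peptide for 1 uM CIB1-GST is monitored by FP at 480/540 nm. Final compound range is up to 114 uM; unlabeled peptide serves as reference competitor.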

[20] = Confirmatory screen GU Rhodamine qHTS for Zika virus inhibitors qHTS (AID 1347157); details: purified enzyme assay, Rhodamine110 substrate fluorescence, 15 min; series mostly up to 114 µM; note: potency is the fitted concentration of half-maximal effect; nearly all actives have a fitted effect of over 70% in size
Outline: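 Percent inhibition came from the 15-min rise in Rhodamine110 fluorescence (1.5 microM substrate, ~15% conversion), normalized to no-inhibitor and no-enzyme wells and Hill-fitted. Unlinked protease, 25 nM, pH 8.0 Tris buffer; compounds up to 114 microM, 15-min preincubation.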

Measured: Potency

CN1CCc2cc3c(cc2C1C1OC(=O)c2c1ccc1c2OCO1)OCO3 (stereo unspecified)
inactive: [1]

C=CCN1CCC2(C)c3cc(O)ccc3C[C@H]1[C@H]2C
active: [5] 7.94 µM and 631 nM | [7] 14.1 µM | [8] 17.8 µM and 15.8 µM
inactive: [3] > 46 µM | [4] | [6] | [9] | [10] | [11] | [12] | [13] | [14] | [15] | [16] | [17] | [18]
inactive and 31.6 µM (active): [2]

C=C1[C@@H](C)[C@H]2[C@H](Cc3ccccc3)NC(=O)[C@]23OC(=O)/C=C/C(=O)CCC[C@@H](C)C/C=C/[C@H]3[C@@H]1O
active: [19] 10 µM

CNc1ccc2oc(C[C@H]3O[C@@]4(CC[C@H]3C)O[C@H](C(C)C(=O)c3ccc[nH]3)[C@H](C)C[C@H]4C)nc2c1C(=O)O (stereo partly specified)
active: [20] 13.9 µM

CC1CCCC(=O)CCC/C=C/c2cc(O)cc(O)c2C(=O)O1 (stereo unspecified)
inactive: [15]
